Source: PubChem
This is a sample that favours compounds with a hit; in the whole collection about 18% have one here.
TDP1 cell CPT – growth inhibition of DT40 Tdp1-/-;hTDP1 cells with camptothecin (screen for TDP1 inhibitors). chicken DT40 Tdp1-/-;hTDP1 cells + 20 nM CPT, ATP luminescence, 48 h. AID 686979. hit rate 12% among 420,000. Potency, µM (top dose mostly 46.2 µM), for the others: at the highest dose activity change, negative = growth inhibition, hits mostly inhibitors; also: potency is read from the fitted curve at half-maximal effect; nearly all actives have a fitted effect of over 55% in size
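Chicken DT40 Tdp1-/- cells stably complemented with human TDP1 were seeded at 400 cells/well in medium containing 20 nM camptothecin, exposed to pin-transferred compounds, and grown at 37 °C for at least 48 hr. Viability was read as ATP luminescence.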
IL1B secr inh – inflammasome signaling inhibition, IL-1 beta readout. THP-1 LPS/ATP IL-1B secretion, AlphaLISA, 16 h; active compounds read low. activity change, % at 57.5 µM. hit rate 4.7% among 360,000; in the data active = activity change below about -50%; inconclusive = mostly about -30% to -49%
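THP-1 cells pretreated 1 hr with compounds (up to 57.5 uM final), then stimulated with LPS (250 ng/mL final) plus ATP (1.25 mM final); secreted IL-1B measured by AlphaLISA after 16 hr, decreased signal indicating inhibition.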
CtBP-E1A blk – inhibitors of CtBP/E1A interaction | AlphaScreen GST-E1A/His-CtBP binding, 1536-well; active compounds read low | activity change, % (concentration not given with the values) | hit rate 0.49% among 340,000; in the data active = activity change below about -65%; inconclusive = mostly about -30% to -63%
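AlphaScreen with 125 nM GST-E1A and 125 nM His-CtBP (5X stocks) in Tris pH 8.0, 300 mM NaCl, BSA, Tween 20, TCEP. Compounds preincubated 2 h at 37 deg C, then glutathione donor/nickel acceptor beads added for 1 h at 37 deg C in dark.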
TDP1 inh – TDP1 (human) enzyme inhibition; Potency, µM (highest dose often 130 µM), for inactives: at the top dose activity change, negative = inhibition, hits mostly inhibitors; hit rate 0.28% among 350,000; Q9NUW8; recombinant TDP1, AlphaScreen DNA substrate cleavage; also: potency is read from the fitted curve at half-maximal effect; nearly all actives have a fitted effect of over 40% in size
Target sequence (Q9NUW8 whole entry, looked up): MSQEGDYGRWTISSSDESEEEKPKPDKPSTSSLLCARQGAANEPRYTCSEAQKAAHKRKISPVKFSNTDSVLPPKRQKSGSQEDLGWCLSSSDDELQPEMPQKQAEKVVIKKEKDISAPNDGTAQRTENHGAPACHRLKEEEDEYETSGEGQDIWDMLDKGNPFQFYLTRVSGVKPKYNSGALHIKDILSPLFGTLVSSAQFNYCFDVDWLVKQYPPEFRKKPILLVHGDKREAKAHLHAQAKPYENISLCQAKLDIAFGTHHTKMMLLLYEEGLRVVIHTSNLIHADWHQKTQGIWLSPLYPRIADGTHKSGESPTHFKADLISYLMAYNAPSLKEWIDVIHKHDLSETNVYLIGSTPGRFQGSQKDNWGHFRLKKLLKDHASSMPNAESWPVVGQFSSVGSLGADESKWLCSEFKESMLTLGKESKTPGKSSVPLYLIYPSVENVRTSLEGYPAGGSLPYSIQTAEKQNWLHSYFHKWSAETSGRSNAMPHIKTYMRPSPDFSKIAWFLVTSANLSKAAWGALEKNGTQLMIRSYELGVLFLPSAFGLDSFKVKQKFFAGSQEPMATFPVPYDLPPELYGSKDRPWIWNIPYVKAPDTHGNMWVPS
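AlphaScreen read-out: signal falls as enzyme removes the 3' tyrosine-FITC from a 5'-biotinylated DNA oligo (15 nM, 5 min, RT). Enzyme was E. coli-made recombinant Tdp1 at 1 nM, exposed to compound for 15 min beforehand; beads 10 ug/ml, 10 min.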
DT40 TDP1 no CPT – qHTS for Inhibitors of human tyrosyl-DNA phosphodiesterase 1 (TDP1): qHTS in cells in absence of CPT; DT40 Tdp1-/- hTDP1 cells, no CPT, ATP luminescence, 48 h; Potency, µM (highest dose often 46.2 µM), without a hit: top-dose activity change, negative = growth inhibition, hits mostly inhibitors; hit rate 15% among 420,000; also: potency is read from the fitted curve at half-maximal effect; nearly all actives have a fitted effect of over 55% in size
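Stably hTDP1-transfected Tdp1-null chicken DT40 cells were treated with library compounds minus camptothecin and grown for at least 48 hr at 37 °C, after which cellular ATP was quantified by luminescence.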
Six1-Eya2 blk – blocks human Six1 binding to Eya2. Q15475+O00167. AlphaScreen GST-Six1/His-Eya2 binding, biochemical; active compounds read low. activity change, % (test concentration not listed). hit rate 0.56% among 360,000; in the data active = activity change below about -65%; inconclusive = mostly about -30% to -63%
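AlphaScreen with GST-Six1 and His-Eya2 (5X mix: 250 nM and 500 nM), glutathione donor and nickel acceptor beads; buffer 50 mM Tris pH 8.0, 300 mM NaCl, 1 mM TCEP; 1 h at 37 C in the dark.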
Numbers without * were called inactive; ? = inconclusive; nt = no result shown; ! = not active in a repeat; [ ] = another dose, or the depositor's remark. Unless noted, calls follow the shape of the dose curve; as a rule, active = well fitted curve in the direction sought with a large enough effect; inconclusive = small, poorly fitted or top-dose-only effect, or another doubt; inactive = no such curve, though single readings can be large; an effect the other way counts as inactive or inconclusive. % is scaled to controls: 0 for no effect and ±100 for the full control effect.

SMILES | TDP1 cell CPT | IL1B secr inh | CtBP-E1A blk | TDP1 inh | DT40 TDP1 no CPT | Six1-Eya2 blk
CN(c1cccc(Cl)c1)S(=O)(=O)c1cccc(C(=O)Nc2ccc3c(c2)CCC3)c1 | 23.1µM* | 1.3 | -19.7 | -0.6% | 11.6µM* | -3.4
CCOc1ccc(NC(=O)c2ccc(F)c(S(=O)(=O)N3CCN(c4ccccn4)CC3)c2)cc1 | ? | -5.8 | -16.1 | 2.0% | 16.4µM* | -4.7
Fc1ccc2[nH]c3c(Cl)ncnc3c2c1 | -2.6% | -96.3* | -2.3 | 1.2% | -19.1% | -5.0
Cc1ccc(-c2cc(C(F)F)n3ncc(C(=O)N4CCN(c5ccccn5)CC4)c3n2)cc1 | ? | -8.1 | -5.1 | 7.6% | ? | -5.5
CN(C)c1nc(N)c2ncc(=S)[nH]c2n1 | 0.0% | -65.2* | 1.2 | 5.5% | -18.5% | -12.8
CC(C)Oc1ccc(C(=O)Nc2nnc(C3=COCCO3)o2)cc1 | 18.4µM* | 4.3 | -15.4 | 1.1%[0.505 µM] | ? | -22.4
C=C1C(=O)O[C@@H]2[C@H]3O[C@]3(C)CCC=C(C)CC[C@@H]12 | 2.99µM* | nt | nt | 10.4%[56.1 µM] | 2.11µM* | nt
CCOc1ccc(NC(=O)CN(Cc2ccccc2)S(=O)(=O)c2ccc3nc(C)sc3c2)cc1 | ? | nt | nt | 7.1% | 25.9µM* | nt
COc1cccc(CNC(=O)CCC2CCCN(Cc3cc4ccccc4o3)C2)c1 (configuration not stated) | 18.4µM* | -60.0* | -6.7 | -4.8% | 25.9µM* | -12.7
O=C(NCCCN1CCOCC1)c1cc(-c2ccc(F)cc2)nc2ccccc12 | ? | -27.3 | -2.8 | 0.8% | -26.3% | -4.8
COc1ccc(C(=O)Nc2nnc(CCc3ccccc3)s2)c(OC)c1 | ? | -14.1 | -3.8 | 2.0% | -21.7% | 0.4
O=C1C2CC=CCC2C(=O)N1c1ccc(OCC(O)Cn2nnc3ccccc32)cc1 (configuration not stated) | ? | 49.8 | 8.8 | 7.6% | 23.1µM* | -0.3
CC(CCc1ccccc1)NC(=O)CSc1n[nH]c(-c2ccccc2Cl)n1 (configuration not stated) | ? | nt | nt | 5.4% | ? | nt
N#Cc1cc(Oc2ccc(Cl)cc2)c(N2CCOCC2)cc1C#N | -24.1% | -7.3 | 10.9 | nt | -25.7% | -5.2
CCn1c(=O)n(CC)c2cc(N3CCCC3)c(NC(=O)c3c(F)cccc3F)cc21 | ? | 20.1 | nt | 5.8% | 11.6µM* | -18.9
COC(=O)c1ccc(NC(=O)CCN2C(=O)C3CC=CCC3C2=O)cc1 (configuration not stated) | -5.7% | 44.6 | 0.7 | 1.8% | 1.7% | -6.1
COc1ccc(NC(=O)CSCc2cc(=O)n3ccsc3n2)cc1 | -1.2% | -6.6 | 1.6 | 3.6% | 22.7% | -0.3
Cc1ccc(S(=O)(=O)N2CCCOC2CNC(=O)C(=O)NCCc2ccco2)cc1 (configuration not stated) | ? | -3.7 | -6.1 | nt | ? | 32.2
CCOc1ccc(NC(=O)c2sc3nc(N4CCOCC4)c4c(c3c2N)CCCC4)cc1 | ? | 4.0 | -6.7 | 1.3% | ? | 3.6
COc1cc(C(CC(=O)Nc2ccc(F)cc2F)N2Cc3ccccc3C2=O)cc(OC)c1OC (configuration not stated) | ? | nt | nt | 5.6% | ? | nt
CCc1nc2c(OCCc3cccc(OC)c3)cccn2c1N(C)C(=O)c1ccc(OC)cc1 | ? | -29.1 | ? | nt | ? | -3.6
O=C(O)c1ccc(NC(=S)NC(=O)c2ccc3ccccc3c2)cc1 | -1.1% | -6.4 | -1.4 | 31.6µM* | -2.8% | -7.2
COc1ccccc1N1CCN(C(=O)C2CCCCN2S(=O)(=O)c2ccc(C)cc2)CC1 (configuration not stated) | 18.4µM* | -4.1 | -8.5 | nt | ? | -1.3
Cc1cc(NC(=O)CN2C(=O)/C(=C/c3ccccc3F)SC2=S)no1 | 15.1% | 2.4 | 0.0 | 4.2%[0.0935 µM] | 2.2% | 1.7
Cc1cccc(NC(=O)CSc2ncc(-c3ccc(Br)cc3)[nH]2)c1 | 23.1µM* | nt | nt | 2.5% | ? | nt
SMILES | TDP1 cell CPT | IL1B secr inh | CtBP-E1A blk | TDP1 inh | DT40 TDP1 no CPT | Six1-Eya2 blk
CC(C)C(=O)N1CCN(c2ccccc2NC(=O)c2cccc(Cl)c2)CC1 | ? | ? | 6.6 | 1.0% | 16.4µM* | 1.4
Cc1cc(NC(=O)c2noc3c2CCCC3)n(-c2ccccc2)n1 | ? | 4.9 | -3.0 | -2.3% | -22.4% | -0.1
Nc1ccccc1C(=O)N=Nc1[nH]c(N)c2ccccc12 | -8.8% | -3.6 | -87.1* | 4.5% | -17.3% | -76.2*
O=C(CCN1C(=O)C2CC=C(Cl)CC2C1=O)Nc1ccccc1O (configuration not stated) | -3.0% | 17.9 | -3.5 | 2.3% | -11.8% | 3.2
COc1ccccc1C1c2[nH]c3ccccc3c2CCN1Cc1ccc(NC(C)=O)s1 (configuration not stated) | ? | -21.2 | nt | 7.0% | ? | -18.9
CN(CC(=O)Nc1ccc(Cl)c(Cl)c1)CC(=O)N1CCCCCC1 | ? | -14.7 | -2.0 | nt | 25.9µM* | -8.1
O=[N+]([O-])c1ccc(NN=Cc2ccco2)nc1 | 3.0% | 30.7 | -4.1 | nt | -28.4% | -4.3
CCOC(=O)c1sc2nc(-c3ccccc3)ccc2c1N | -7.0% | -2.7 | 2.3 | 0.0% | 0.6% | -1.2
CC1CC(C)CN(C(=O)c2cc(-c3ccccn3)nc3ccccc23)C1 (configuration not stated) | ? | 12.0 | -9.0 | 5.1% | -13.7% | -0.7
Cc1cc(C(=O)COc2ccc(Br)cc2F)c(C)n1CC1CCCO1 (configuration not stated) | -21.6% | 40.7 | -4.6 | nt | ? | 2.4
Cc1cccc(OCC(=O)Nc2ccc(Cl)c(-c3nc4ccccc4[nH]3)c2)c1 | ? | nt | nt | 6.8% | ? | nt
O=C(CCCN1CCC(O)(c2cccc(C(F)(F)F)c2)CC1)c1ccc(F)cc1 | ? | -53.5* | -4.0 | 5.8%[56.1 µM] | ? | 5.3
Cc1ccc2[nH]c(=O)c(CN(Cc3ccccc3)Cc3nnnn3C3CCCC3)cc2c1 | 20.6µM* | -71.7* | -2.0 | -2.4% | ? | -0.9
CC(=O)Nc1nonc1-c1nc2ccccc2n1Cc1ccccc1Br | 16.4µM* | nt | nt | 7.1% | 14.6µM* | nt
COc1cccc(/C=C/C(=O)OCC(=O)Nc2cccc(S(=O)(=O)N3CCCCC3)c2)c1OC | ? | 6.7 | -0.9 | -0.6% | ? | -8.9
